# Article PMC7862700, “An all-to-all approach to the identification of sequence-specific readers for epigenetic DNA modifications on cytosine”
# Assays:
# Assay in all cases: DAPPL (digital affinity profiling via proximity ligation, sequencing); 10 mM Tris-HCl pH 7.5, 50 mM NaCl, 1 mM DTT, 4% glycerol, room temperature, 30 min; GST-TFs on glutathione beads, 16-mer random dsDNA library, 0.1% formaldehyde crosslink after washing; high values mean tight binding
# [1] = target: T1, FLI1 (Homo sapiens, UniProt Q01543 1-452); details: protein: recombinant; tags: N-terminal GST; dsDNA, one strand shown
# T1 sequence: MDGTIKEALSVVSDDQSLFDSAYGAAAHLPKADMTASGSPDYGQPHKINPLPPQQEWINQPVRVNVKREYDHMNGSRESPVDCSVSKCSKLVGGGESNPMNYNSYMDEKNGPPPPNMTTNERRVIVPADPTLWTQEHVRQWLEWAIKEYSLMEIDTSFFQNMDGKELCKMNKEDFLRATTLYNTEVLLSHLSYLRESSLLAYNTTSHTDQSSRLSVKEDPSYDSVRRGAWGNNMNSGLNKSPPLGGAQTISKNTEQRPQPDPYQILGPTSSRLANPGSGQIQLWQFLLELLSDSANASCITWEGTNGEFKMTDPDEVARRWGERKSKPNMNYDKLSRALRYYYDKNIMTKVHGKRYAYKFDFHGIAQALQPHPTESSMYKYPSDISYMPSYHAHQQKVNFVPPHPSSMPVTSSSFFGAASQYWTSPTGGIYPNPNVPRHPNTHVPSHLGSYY
# Summary of the method: (§1)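 Binding signal is defined as a hexamer's read frequency for one factor over its frequency for the tag-only sample. To obtain reads, GST-fused human transcription factors were expressed in yeast, captured on glutathione beads, barcoded with DNA and pooled with that sample. Pools met 200 nmole of a 16-mer random double-stranded DNA library in Tris/NaCl/DTT/glycerol buffer for 30 min at room temperature before washing, 0.1% formaldehyde crosslinking, proximity ligation (BsaI/T4 ligase, 1 h, 37 °C), PCR and Illumina NextSeq500 sequencing.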
# [2] = target: T2, ELK1 (Homo sapiens, UniProt P19419 1-428); details: protein: recombinant; tags: N-terminal GST; dsDNA, one strand shown
# T2 sequence: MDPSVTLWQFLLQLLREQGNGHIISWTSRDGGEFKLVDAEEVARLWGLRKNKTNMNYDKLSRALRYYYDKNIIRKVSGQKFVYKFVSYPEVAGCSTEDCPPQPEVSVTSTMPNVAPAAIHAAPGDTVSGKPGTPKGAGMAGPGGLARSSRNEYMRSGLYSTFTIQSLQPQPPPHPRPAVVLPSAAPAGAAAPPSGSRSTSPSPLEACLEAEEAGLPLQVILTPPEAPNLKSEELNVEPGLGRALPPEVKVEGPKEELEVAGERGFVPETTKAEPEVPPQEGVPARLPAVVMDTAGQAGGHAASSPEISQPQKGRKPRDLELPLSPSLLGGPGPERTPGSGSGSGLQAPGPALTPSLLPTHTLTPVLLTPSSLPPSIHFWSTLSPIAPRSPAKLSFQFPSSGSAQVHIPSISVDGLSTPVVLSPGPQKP
# Summary of the method: as §1
# [3] = target: T3, GABPA (Homo sapiens, UniProt Q06546 1-454); details: protein: recombinant; tags: N-terminal GST; dsDNA, one strand shown
# T3 sequence: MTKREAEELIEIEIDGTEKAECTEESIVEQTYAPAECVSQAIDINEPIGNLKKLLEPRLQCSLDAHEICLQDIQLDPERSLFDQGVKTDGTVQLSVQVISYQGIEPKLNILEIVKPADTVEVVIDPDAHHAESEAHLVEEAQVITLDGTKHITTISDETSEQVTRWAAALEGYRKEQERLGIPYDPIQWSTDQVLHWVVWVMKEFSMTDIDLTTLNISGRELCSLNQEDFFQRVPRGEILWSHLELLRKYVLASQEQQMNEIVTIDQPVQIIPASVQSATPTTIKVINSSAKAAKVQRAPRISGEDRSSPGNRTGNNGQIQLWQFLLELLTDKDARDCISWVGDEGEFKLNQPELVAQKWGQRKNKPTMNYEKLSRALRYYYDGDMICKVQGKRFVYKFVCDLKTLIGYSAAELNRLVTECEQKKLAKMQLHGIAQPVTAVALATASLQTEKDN
# Summary of the method: as §1
# [4] = target: T4, ERG (Homo sapiens, UniProt P11308 1-479); details: protein: recombinant; tags: N-terminal GST; dsDNA, one strand shown
# T4 sequence: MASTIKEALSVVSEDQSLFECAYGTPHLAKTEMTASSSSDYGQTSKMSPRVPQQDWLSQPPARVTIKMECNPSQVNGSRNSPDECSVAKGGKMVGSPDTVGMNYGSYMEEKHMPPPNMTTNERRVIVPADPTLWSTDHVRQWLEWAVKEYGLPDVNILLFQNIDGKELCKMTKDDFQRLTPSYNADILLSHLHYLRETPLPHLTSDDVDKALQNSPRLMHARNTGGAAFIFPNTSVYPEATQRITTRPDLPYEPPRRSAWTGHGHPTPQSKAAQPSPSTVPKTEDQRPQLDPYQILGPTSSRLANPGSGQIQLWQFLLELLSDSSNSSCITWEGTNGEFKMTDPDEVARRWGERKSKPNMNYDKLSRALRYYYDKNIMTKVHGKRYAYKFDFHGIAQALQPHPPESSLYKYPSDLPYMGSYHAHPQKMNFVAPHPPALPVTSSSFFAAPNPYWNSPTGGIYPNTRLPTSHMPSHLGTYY
# Summary of the method: as §1
# [5] = target: ELF1 (Homo sapiens, UniProt P32519 1-619); details: protein: recombinant; tags: N-terminal GST; dsDNA, one strand shown
# Chain of ELF1 (P32519 whole entry): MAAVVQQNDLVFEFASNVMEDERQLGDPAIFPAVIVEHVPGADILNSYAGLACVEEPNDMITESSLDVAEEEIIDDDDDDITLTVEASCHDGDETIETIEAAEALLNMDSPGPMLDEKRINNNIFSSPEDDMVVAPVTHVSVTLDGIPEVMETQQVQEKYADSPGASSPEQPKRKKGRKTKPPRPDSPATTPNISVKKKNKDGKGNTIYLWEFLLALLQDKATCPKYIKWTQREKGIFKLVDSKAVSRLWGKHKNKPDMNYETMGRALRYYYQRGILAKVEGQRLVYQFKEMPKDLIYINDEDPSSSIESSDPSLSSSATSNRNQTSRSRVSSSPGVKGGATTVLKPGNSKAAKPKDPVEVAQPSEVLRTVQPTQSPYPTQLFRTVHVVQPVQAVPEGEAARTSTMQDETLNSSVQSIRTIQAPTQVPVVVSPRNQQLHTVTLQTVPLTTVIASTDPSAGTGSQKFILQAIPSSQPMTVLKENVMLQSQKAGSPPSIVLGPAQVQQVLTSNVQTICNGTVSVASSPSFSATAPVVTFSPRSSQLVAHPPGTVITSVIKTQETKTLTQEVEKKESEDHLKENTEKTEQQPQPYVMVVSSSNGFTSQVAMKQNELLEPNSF
# Summary of the method: as §1
# [6] = target: T5, EHF (Homo sapiens, UniProt Q9NZC4 1-300); details: protein: recombinant; tags: N-terminal GST; dsDNA, one strand shown
# T5 sequence: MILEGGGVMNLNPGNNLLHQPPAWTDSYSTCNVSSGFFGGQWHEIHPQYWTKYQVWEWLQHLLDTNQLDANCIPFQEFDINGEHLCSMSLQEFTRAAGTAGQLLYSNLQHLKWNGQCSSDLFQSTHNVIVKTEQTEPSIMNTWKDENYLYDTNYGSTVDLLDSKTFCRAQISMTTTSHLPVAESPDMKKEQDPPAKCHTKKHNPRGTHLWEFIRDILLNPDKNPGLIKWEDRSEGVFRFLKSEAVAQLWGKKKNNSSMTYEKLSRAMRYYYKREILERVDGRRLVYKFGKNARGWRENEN
# Summary of the method: as §1
# [7] = target: SPI1 (Homo sapiens, UniProt P17947 1-270); details: protein: recombinant; tags: N-terminal GST; dsDNA, one strand shown
# Summary of the method: as §1
# [8] = target: SPIB (Homo sapiens, UniProt Q01892 1-262); details: protein: recombinant; tags: N-terminal GST; dsDNA, one strand shown
# Chain of SPIB (Q01892 whole entry): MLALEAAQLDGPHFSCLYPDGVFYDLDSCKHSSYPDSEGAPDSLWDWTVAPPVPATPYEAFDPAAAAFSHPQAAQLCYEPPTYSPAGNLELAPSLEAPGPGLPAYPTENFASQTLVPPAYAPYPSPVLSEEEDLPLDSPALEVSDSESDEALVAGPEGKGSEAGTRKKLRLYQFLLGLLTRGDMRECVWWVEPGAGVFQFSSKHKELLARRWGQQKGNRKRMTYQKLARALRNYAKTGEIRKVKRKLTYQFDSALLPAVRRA
# Summary of the method: as §1
# [9] = target: T6, ELK3 (Homo sapiens, UniProt P41970 1-407); details: protein: recombinant; tags: N-terminal GST; dsDNA, one strand shown
# T6 sequence: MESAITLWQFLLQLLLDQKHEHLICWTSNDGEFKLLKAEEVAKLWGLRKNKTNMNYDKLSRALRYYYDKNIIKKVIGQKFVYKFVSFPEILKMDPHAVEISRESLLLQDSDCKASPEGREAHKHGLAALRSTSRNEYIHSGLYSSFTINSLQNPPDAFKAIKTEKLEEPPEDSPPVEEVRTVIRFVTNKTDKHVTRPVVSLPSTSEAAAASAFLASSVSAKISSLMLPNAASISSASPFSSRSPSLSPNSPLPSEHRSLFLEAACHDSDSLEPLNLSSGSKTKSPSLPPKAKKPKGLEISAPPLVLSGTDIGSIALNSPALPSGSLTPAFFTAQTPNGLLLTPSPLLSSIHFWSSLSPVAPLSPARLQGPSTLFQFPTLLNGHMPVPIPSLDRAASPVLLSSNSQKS
# Summary of the method: as §1
# [10] = target: T7, FEV (Homo sapiens, UniProt Q99581 1-238); details: protein: recombinant; tags: N-terminal GST; dsDNA, one strand shown
# T7 sequence: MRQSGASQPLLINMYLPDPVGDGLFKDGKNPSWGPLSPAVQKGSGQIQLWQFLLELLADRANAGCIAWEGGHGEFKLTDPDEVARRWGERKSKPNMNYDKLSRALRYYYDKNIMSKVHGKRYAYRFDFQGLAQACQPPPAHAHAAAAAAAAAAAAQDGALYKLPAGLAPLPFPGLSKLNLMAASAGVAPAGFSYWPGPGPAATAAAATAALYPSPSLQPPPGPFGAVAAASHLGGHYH
# Summary of the method: as §1
# [11] = target: ETV5 (Homo sapiens, UniProt P41161 1-510); details: protein: recombinant; tags: N-terminal GST; dsDNA, one strand shown
# Chain of ETV5 (P41161 whole entry): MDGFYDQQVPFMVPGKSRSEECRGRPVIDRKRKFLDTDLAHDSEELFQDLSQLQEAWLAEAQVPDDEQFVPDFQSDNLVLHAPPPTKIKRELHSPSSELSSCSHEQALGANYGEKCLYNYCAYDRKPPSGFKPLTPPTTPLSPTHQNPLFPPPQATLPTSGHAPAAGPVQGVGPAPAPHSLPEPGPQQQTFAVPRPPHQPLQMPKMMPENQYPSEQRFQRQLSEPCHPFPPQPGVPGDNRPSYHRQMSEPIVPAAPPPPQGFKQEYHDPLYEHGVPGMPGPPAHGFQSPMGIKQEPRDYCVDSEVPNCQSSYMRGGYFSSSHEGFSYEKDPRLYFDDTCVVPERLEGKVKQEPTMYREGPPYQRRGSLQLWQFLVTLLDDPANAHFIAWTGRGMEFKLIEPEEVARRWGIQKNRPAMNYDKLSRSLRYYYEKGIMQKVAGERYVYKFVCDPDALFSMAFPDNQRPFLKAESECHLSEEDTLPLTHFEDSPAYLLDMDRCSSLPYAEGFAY
# Summary of the method: as §1
# [12] = target: HSF1 (Homo sapiens, UniProt Q00613 1-529); details: protein: recombinant; tags: N-terminal GST; chain copies: 3; dsDNA, one strand shown
# Chain of HSF1 (Q00613 whole entry): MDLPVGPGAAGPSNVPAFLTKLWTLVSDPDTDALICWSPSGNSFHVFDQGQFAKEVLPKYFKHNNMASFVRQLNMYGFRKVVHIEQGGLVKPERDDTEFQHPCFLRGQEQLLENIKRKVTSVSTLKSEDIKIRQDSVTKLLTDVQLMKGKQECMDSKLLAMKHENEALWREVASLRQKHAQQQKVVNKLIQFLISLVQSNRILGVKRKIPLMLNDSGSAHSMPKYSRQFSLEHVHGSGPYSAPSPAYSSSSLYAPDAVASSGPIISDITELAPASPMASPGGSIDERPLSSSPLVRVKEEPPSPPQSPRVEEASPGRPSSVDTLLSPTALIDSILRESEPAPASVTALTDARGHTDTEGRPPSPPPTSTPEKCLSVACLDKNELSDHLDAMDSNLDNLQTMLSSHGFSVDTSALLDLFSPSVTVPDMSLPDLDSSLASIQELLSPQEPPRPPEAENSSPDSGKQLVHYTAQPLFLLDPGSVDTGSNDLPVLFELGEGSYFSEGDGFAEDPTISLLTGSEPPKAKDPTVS
# Summary of the method: as §1
# [13] = target: T8, SPIC (Homo sapiens, UniProt Q8N5J4 1-248); details: protein: recombinant; tags: N-terminal GST; dsDNA, one strand shown
# T8 sequence: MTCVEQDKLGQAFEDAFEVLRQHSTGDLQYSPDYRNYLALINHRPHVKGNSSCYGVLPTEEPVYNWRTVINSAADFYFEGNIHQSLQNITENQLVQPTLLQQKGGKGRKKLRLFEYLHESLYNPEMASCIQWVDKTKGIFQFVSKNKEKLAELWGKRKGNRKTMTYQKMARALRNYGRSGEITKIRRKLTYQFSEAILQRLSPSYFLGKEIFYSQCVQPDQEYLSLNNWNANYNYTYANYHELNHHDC
# Summary of the method: as §1
# [14] = target: ELF4 (Homo sapiens, UniProt Q99607 1-663); details: protein: recombinant; tags: N-terminal GST; dsDNA, one strand shown
# Chain of ELF4 (Q99607 whole entry): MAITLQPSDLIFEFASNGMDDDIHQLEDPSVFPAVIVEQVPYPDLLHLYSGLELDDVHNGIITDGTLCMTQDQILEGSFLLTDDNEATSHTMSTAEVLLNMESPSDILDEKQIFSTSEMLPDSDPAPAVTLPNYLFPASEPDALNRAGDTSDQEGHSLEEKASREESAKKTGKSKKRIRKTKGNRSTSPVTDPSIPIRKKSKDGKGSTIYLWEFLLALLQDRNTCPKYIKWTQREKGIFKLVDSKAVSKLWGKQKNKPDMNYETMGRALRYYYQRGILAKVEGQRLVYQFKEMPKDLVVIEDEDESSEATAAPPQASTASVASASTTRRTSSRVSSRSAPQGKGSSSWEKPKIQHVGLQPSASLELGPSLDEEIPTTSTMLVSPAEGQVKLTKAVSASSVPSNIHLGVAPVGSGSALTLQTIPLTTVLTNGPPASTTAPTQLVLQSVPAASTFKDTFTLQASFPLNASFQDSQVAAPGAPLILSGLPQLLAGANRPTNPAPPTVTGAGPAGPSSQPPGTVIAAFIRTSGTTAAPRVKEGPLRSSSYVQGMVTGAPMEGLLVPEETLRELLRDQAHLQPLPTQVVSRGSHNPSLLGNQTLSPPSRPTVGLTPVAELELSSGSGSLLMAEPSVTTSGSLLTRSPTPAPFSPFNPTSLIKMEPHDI
# Summary of the method: as §1
# [15] = target: T9, ELK4 (Homo sapiens, UniProt P28324-2 1-405); details: protein: recombinant; tags: N-terminal GST; dsDNA, one strand shown
# T9 sequence: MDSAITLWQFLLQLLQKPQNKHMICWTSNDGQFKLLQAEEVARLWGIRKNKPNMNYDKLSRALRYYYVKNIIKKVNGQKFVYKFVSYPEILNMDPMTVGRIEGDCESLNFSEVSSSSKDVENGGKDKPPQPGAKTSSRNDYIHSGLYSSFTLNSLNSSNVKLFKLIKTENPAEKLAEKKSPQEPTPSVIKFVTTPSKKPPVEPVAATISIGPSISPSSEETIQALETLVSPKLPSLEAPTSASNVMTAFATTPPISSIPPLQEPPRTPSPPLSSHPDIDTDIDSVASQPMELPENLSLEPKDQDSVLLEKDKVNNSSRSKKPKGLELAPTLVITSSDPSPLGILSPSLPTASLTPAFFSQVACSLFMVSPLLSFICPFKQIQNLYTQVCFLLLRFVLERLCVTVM
# Summary of the method: as §1
# [16] = target: T10, ETV2 (Homo sapiens, UniProt O00321 1-342); details: protein: recombinant; tags: N-terminal GST; dsDNA, one strand shown
# T10 sequence: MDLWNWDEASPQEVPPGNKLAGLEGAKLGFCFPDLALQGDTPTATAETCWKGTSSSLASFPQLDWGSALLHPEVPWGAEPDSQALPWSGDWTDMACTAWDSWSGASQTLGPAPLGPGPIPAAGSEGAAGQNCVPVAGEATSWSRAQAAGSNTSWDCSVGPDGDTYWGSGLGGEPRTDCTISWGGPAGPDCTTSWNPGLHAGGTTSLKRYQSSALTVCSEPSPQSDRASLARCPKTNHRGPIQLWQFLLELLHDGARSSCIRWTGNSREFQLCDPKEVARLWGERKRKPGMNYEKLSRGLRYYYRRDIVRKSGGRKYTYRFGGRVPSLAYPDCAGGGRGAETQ
# Summary of the method: as §1
# [17] = target: T11, ELF3 (Homo sapiens, UniProt P78545 1-371); details: protein: recombinant; tags: N-terminal GST; dsDNA, one strand shown
# T11 sequence: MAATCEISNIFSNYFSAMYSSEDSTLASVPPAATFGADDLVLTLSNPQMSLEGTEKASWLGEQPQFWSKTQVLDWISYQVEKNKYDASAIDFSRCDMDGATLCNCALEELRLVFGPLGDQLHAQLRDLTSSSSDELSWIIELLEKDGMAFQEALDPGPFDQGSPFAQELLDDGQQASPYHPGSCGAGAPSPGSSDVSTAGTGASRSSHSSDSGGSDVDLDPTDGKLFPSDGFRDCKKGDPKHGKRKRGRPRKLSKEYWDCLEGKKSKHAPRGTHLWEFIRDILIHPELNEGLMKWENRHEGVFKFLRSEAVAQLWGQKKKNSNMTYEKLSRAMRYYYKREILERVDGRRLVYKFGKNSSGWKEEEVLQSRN
# Summary of the method: as §1
# [18] = target: CRX (Homo sapiens, UniProt O43186 1-299); details: protein: recombinant; tags: N-terminal GST; dsDNA, one strand shown
# Chain of CRX (O43186 whole entry): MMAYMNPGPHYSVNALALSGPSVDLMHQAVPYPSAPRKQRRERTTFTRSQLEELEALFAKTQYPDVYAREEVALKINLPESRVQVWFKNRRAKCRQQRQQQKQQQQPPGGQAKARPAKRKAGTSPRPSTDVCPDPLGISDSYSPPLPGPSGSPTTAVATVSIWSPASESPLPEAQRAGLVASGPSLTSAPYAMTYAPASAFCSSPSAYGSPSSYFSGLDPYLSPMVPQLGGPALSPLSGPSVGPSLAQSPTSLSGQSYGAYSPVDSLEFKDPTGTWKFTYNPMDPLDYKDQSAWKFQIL
# Summary of the method: as §1
# [19] = target: ETV1 (Homo sapiens, UniProt P50549 1-477); details: protein: recombinant; tags: N-terminal GST; dsDNA, one strand shown
# Chain of ETV1 (P50549 whole entry): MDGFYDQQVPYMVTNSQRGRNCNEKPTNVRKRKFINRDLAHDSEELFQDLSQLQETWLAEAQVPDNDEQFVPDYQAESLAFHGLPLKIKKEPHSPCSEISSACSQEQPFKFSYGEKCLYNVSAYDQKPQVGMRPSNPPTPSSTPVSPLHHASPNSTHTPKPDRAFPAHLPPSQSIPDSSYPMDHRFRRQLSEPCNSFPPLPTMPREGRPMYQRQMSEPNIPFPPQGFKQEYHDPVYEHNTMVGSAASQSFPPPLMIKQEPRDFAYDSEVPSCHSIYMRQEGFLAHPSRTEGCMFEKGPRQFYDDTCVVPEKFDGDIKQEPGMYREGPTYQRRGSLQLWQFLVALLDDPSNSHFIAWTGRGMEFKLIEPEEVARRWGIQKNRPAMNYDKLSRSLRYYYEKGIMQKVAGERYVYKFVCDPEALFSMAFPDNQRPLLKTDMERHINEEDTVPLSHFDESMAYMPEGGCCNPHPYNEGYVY
# Summary of the method: as §1
sequence,measurement,setting,value
CTTCGG,binding signal,[1],"1.48 fold enrichment (6-mer frequency, TF over GST control)"
same,binding signal,[2],"1.46 fold enrichment (6-mer frequency, TF over GST control)"
same,binding signal,[3],"1.58 fold enrichment (6-mer frequency, TF over GST control)"
same,binding signal,[4],"1.35 fold enrichment (6-mer frequency, TF over GST control)"
same,binding signal,[5],"1.39 fold enrichment (6-mer frequency, TF over GST control)"
same,binding signal,[6],"1.24 fold enrichment (6-mer frequency, TF over GST control)"
same,binding signal,[7],"1.37 fold enrichment (6-mer frequency, TF over GST control)"
same,binding signal,[8],"1.46 fold enrichment (6-mer frequency, TF over GST control)"
same,binding signal,[9],"1.38 fold enrichment (6-mer frequency, TF over GST control)"
same,binding signal,[10],"1.51 fold enrichment (6-mer frequency, TF over GST control)"
same,binding signal,[11],"1.54 fold enrichment (6-mer frequency, TF over GST control)"
same,binding signal,[12],"1.77 fold enrichment (6-mer frequency, TF over GST control)"
same,binding signal,[13],"1.48 fold enrichment (6-mer frequency, TF over GST control)"
same,binding signal,[14],"1.5 fold enrichment (6-mer frequency, TF over GST control)"
same,binding signal,[15],"1.52 fold enrichment (6-mer frequency, TF over GST control)"
same,binding signal,[16],"1.52 fold enrichment (6-mer frequency, TF over GST control)"
same,binding signal,[17],"1.39 fold enrichment (6-mer frequency, TF over GST control)"
same,binding signal,[18],"1.52 fold enrichment (6-mer frequency, TF over GST control)"
same,binding signal,[19],"1.72 fold enrichment (6-mer frequency, TF over GST control)"
